Experimental data taken from PubChem BioAssay AID1347426 (Functional Genomics Laboratory (NCATS/FGL), 2020).
About 1,400 (4.5%) of roughly 31,000 sequences were called active.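 The calls were made as follows: active = median seed-adjusted z-score above 1 or below -1; inactive = the rest.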 Many of the other results were omitted from the sample, so actives are more common in it than they were.

assay: Novel Modifiers of Survival Motor Neuron (SMN) Protein: Gene Identification via Genome-wide siRNA Screen; conditions: HEK293T SMN2-luciferase reporter, siRNA knockdown, 72 h; actives lie on both sides
Source text: Spinal muscular atrophy (SMA) is the most common neuromuscular autosomal recessive disorder and one of the leading genetic causes of infant death. SMA results from mutations inducing loss of function or deletion in the survival of motor neuron-1 gene (SMN1), leading to deficiency of the survival motor neuron (SMN) protein. Although a second nearly identical gene, SMN2, is retained in humans, its expression primarily produces an aberrantly spliced isoform that is largely unstable and quickly degraded. We performed a genome-wide RNAi screen using a cell-based reporter assay to identify genes and pathways that modulate SMN protein stability. The screen identified over 200 genes that led to the greatest increase or decrease in luciferase expression.
Using HEK293T cells stably expressing a luciferase reporter that combines the promoter and splicing based cassettes in tandem with the major portion of the native SMN2 cDNA with luciferase, we performed a genome-wide RNAi screen to identify modulators of SMN protein levels. Luciferase is expressed when full-length SMN protein is generated with luminescence signal proportional to SMN protein levels. Our luciferase-based reporter assay was used to screen Ambion Silencer Select Human Druggable Genome siRNA library (10418 genes, 3 unique siRNAs per gene) using lipid-based reverse transfection.
Briefly, 1 pmol of each siRNA was spotted to a well of a 384-well plate (Corning, Corning, NY) and 20 microL of serum-free DMEM containing […] of Lipofectamine RNAiMax (Life Technologies, Carlsbad, CA) was then added to each well. Transfected cells were maintained at 37 degrees C in 5% CO2 for 72 hours, 20 microL of ONE-Glo Reagent (Promega) was added to wells for luciferase quantification. Raw luminescence reads were normalized to Ambion(R) Silencer(R) Negative Control #2 siRNA, then log10 transformed. A robust statistical measure of median absolute deviation (MAD) to standardize siRNA activities from each screen. Common Seed Analysis was used to help prioritize clean hits as opposed to those appearing to arise from seed based off-target effects. Candidate modulators were defined as the genes having a MAD score greater than 1.0 or less than -1.0.

Sequence | median seed-adjusted z-score
CUACCUUACUUUAACAUUATT against KCNS3 | 0.103 (inactive)
AUUCAUCUCAUAAACAAAATT against BATF2 | 0.714 (inactive)
GAAACGAUAUGAAUGUAAATT against ZNF491 | 0.0642 (inactive)
GAGUUUCGCCUGCUACAGATT against CELSR3 | 0 (inactive)
GAUACGCCCUUAUAAUGCATT against ZBTB11 | -0.105 (inactive)
CUUCAUAUUUGACACCUAUTT against SLC25A26 | 0.0213 (inactive)
GGAUCUGUAUCAAGCCGUUTT against APC | 0.154 (inactive)
CCACAAGGGUUAUCUGUCATT against MAPK4 | 0.235 (inactive)
GAAAUUGAUAAGCAAAGUATT against TRO | 2.04 (active)
CAAAAGUGUAUAUAAACUUTT against NDUFS6 | -0.0128 (inactive)
AGAUUGAAAUCGACUUUGATT against BRD4 | 1.13 (active)
GGACGGUACUACAGUGUAATT against HDAC8 | 0.835 (inactive)
GAACAGUGUUUGUCAGCAUTT against ASAH2 | 0.615 (inactive)
GUCUCAAUCUAAUAAGGAATT against TTLL1 | 0.322 (inactive)
CUUUCACACUCGACACUGATT against HOXA2 | 0.335 (inactive)
UCACGUCACUACUUAAAAATT against ZNF644 | 0.389 (inactive)
GGUGGGUGGUAAGAGGGAATT against AQP2 | -0.433 (inactive)
GGUUACAAGUGUAUAACAATT against CD59 | 0.79 (inactive)
AAGUUAGUCCUAAAGUGUATT against UCHL1 | -0.421 (inactive)
UCAGCUCCAUUAAUAGAAUTT against PAX8 | 0 (inactive)
CAAACGUGGACUGUCCAAATT against CA4 | 0.0549 (inactive)
CUUGGACACUGAAAACGCATT against ITGAM | -1.56 (active)
GUGUCGUCGUAGAAAGAGATT against WEE1 | -4.05 (active)

Sequence | median seed-adjusted z-score
GGACCAUAAUCAAUGUAGATT against ZNF585A | -0.168 (inactive)
CCAUCUAUUCAGAGACGUATT against MUTYH | 0.024 (inactive)
GGCUGAUAAAAAUCCACGATT against RICS | 0.665 (inactive)
GCACCUAUGAGGAAAAUGATT against LAMB2 | 1.12 (active)
GCACUUUAGAAUCACACGATT against TRMT6 | 0.069 (inactive)
GCACUAAGAGUGACGUGUATT against PSKH1 | -2.03 (active)
GCAAUGCCCUUUUCACCGATT against SERPINA5 | -1.01 (active)
AGACCAUAACUACUCACUATT against KDELR3 | 0.476 (inactive)
AGAGACCCAUGGGAACAAATT against SIGMAR1 | -1.4 (active)
CCGCAGUGGAAAUACCAUATT against ANGEL1 | -0.332 (inactive)
CAGUGGAUAUAUCCAGUCATT against RAB20 | -0.334 (inactive)
GAAUAUGCAUUGCUAACCATT against SV2C | 0.183 (inactive)
ACCUGACCGUGUCGCUAUATT against DHRSX | -0.686 (inactive)
CCUGAUUUCUUGUGAUACATT against DNAJC24 | -0.0166 (inactive)
AGCAGAUGGUUUUCGAGAATT against COPZ2 | -1.23 (active)
GUCUUGACCUUGAACGCAATT against VIM | 0.431 (inactive)
GCCUGUCCCUAGCAUUGUUTT against CES2 | -0.47 (inactive)
CCCAGUCUGUGAAACCGAATT against JMJD3 | 0.871 (inactive)
GCAAUCGGGUGGUAUCAUATT against COPS5 | -0.124 (inactive)
GCCCUAAACCUGCCGGAAATT against EVX1 | 1 (active)
CGACCUACCGAGAAGAAAATT against GJB3 | -0.198 (inactive)
CCAUUAAUGAAUUAGUCUATT against TXN | -0.195 (inactive)
GUCAAAGAGUGACAACUUUTT against CALB2 | 0 (inactive)

Sequence | median seed-adjusted z-score
CCAACAUCUGGAACGAAUATT against KCNT2 | 0.449 (inactive)
CAUAGUCCUUGGACAUGUATT against TDRD9 | 0.0754 (inactive)
GCAUCGCUGUAGGUUUUGATT against THBS2 | -0.721 (inactive)
GCCCAUUAAUAUUAUAGGUTT against LAP3 | 0.0175 (inactive)
GGAUUUAUCAGAACCUUUATT against SLC25A15 | -0.0116 (inactive)
CCGCCCAAGUAGUAAAGAATT against ADCY3 | -0.294 (inactive)
GUGCAUGUAUGAAGCCGAATT against NDUFB10 | -0.39 (inactive)
UGGACUUCGUGGUUCAGCATT against SULT1A1 | -0.26 (inactive)
GAGUUAACGUAUCAGAACATT against LRRFIP1 | -0.181 (inactive)
GCUGAGGACUUUAAUAUCUTT against GPR175 | 0.245 (inactive)
GAAUUACAGUGACAGUUCATT against AP3M1 | 0 (inactive)
CCACUAGCUGAUUACUAUATT against MED6 | -2.15 (active)
ACACCACGCUCAACAUCAATT against ZBED1 | 0.0567 (inactive)
GUCUUUAGCUGACCUGAAUTT against DMD | -0.626 (inactive)
GACAUAUGCAAGAACUAUATT against PSAP | 0.107 (inactive)
AGUGUCUACUGUGAGAAUATT against TRAF4 | -1.16 (active)
AGCUCACGCUGUGCAUGUGTT against TREX2 | -0.918 (inactive)
CUUGCAAUGUCGAAGCUUATT against CDH8 | 0.169 (inactive)
GGAAAUUAGAUACCGAGGATT against SLC25A30 | 0 (inactive)
CGCGGUGCAUAUGAAGAUATT against PIGM | 1.36 (active)
GAGAGAAAAGGGUCACAAATT against GPR61 | 0 (inactive)
GCAGCUUCACCUAUCCGAUTT against KLF4 | 0.883 (inactive)
GCAGCAUGCUACAACCAAATT against RNF25 | -0.0826 (inactive)
